This is an account of results in PubChem BioAssay AID651595 (National Center for Advancing Translational Sciences (NCATS), 2012).

The whole screen tested about 1,100 compounds, of which fewer than 10 were called active. Inconclusive results (about 6%) are left out. Only a sample is shown. A number with no mark means an inactive call. Calls come from the whole dose curve; as a rule, active = well fitted cell-killing curve with a large enough effect; inconclusive = small, poorly fitted or top-dose-only effect; inactive = flat fitted curve, though single readings scatter.
Potency is the fitted concentration of half-maximal effect.

A short description of the assay: qHTS of Nrf2 Activators: Hit Validation in Cytotox Assay. For activity change, negative = cytotoxicity: 0% is about no effect.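 Note: compound exposure lasted 24 hours before the ATP readout.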 Particulars: Cell viability counter-screen for Nrf2 activator hits; series mostly up to 46.1 µM; activity change, negative = cytotoxicity: at the top concentration. An excerpt: Many diseases have some form of oxidative stress injury and ties to inflammation, causing a host of problems for the patient. The antioxidant response element (ARE) plays an important role in alleviating the harmful effects of oxidative stress. The antioxidant response element (ARE) is a transcriptional regulatory element involved in the activation of genes coding for a number of antioxidant proteins and detoxifying enzymes. These enzymes work in concert to protect tissues from oxidative insults and chemical toxicities in human hepatocytes and immune cells. The protective effects of ARE activation are primarily triggered through Nrf2 (NF-E2-related factor) binding to and activating AREs. It is known that Nrf2 controls the production of over 250 antioxidant and detoxification proteins (Hu et al., 2006), thereby protecting tissues by increasing cellular antioxidant content and suppressing inflammatory signaling pathways. The transcription factor Nrf2 is a central link between oxidative chemicals, such as phenolic antioxidants and electrophilic compounds, and the activation of ARE. Nrf2 levels are constitutively low as a consequence of its interaction with Keap1, which targets its degradation (Zipper and Mulcahy, 2002). Electrophiles react with key cysteine residues in Keap1, releasing Nrf2 and allowing its translocation to the nucleus. Once within the nucleus, Nrf2 complexes with coactivators such as p300, and binds to the AREs to induce gene transcription of cytoprotective enzymes, resulting in the prevention of toxicity. Activation of Nrf2 protects tissues by increasing cellular antioxidant content and suppressing inflammatory signaling pathways. Identifying novel and potent Nrf2 activators by using the AREc32 cell line to detect ARE activation by small molecules will lead to the identification and development of probes to study protective pathways in multiple tissues. These specific probes are essential to study the ARE pathway, and eventually to determine whether this pathway does activate genes that could protect against a host of diseases, including cardiovascular diseases, obesity, diabetes, Alzheimer's, and Parkinson's disease.
This project's aim is to identify novel and potent Nrf2 activators by using the AREc32 cell line to detect ARE activation by small molecules, which will lead to the identification and development of probes to study the ARE pathway. Cytotoxic compounds are flagged as active, and inactivity is desired in this assay.
NIH Chemical Genomics Center [NCGC]
NIH Molecular Libraries Probe Centers Network [MLPCN]
Assay Submitter (PI): Curtis Klaassen, University of Kansas Medical Center
Cell viability after compound treatment was measured using a luciferase-coupled ATP quantitation assay (CellTiter-Glo, Promega) in AREc32_fluc cells. The change of intracellular ATP content indicates the number of metabolically competent cells after compound treatment. AREc32_fluc cells were harvested from T225 flask and resuspended in phenol red free OPTI-MEM medium with 5% FBS. Then 5 microL of 200,000 cells/ml resuspended cells was dispensed into each well of white, solid bottom, 1536-well tissue culture-treated plates using a Multidrop Combi dispenser. After overnight culture at 37 degrees C with 5% CO2, a total of 23 nL of compounds at 7 selected concentrations from the cherry pick or positive control (40 uM stock of CDDO-IM and 2 mM of tBHQ) in DMSO was transferred to each well of the assay plate using a pintool (Kalypsys, San Diego, CA), and the plates were further incubated at 37 degrees C with 5% CO2 for 24 hours. After that, 4 microL of CellTilter-GloTM luminescent substrate mix (Promega) was added to each well. The plate was incubated at room temperature for 30 minutes. The plates were measured on a ViewLux plate reader (PerkinElmer) with clear filter.
Turning to `Cc1ccc([N+](=O)[O-])c(OCc2ncc(Cl)n2C)c1`, the “activity change, negative = cytotoxicity” value was -2.21%. In the case of `CCCCn1c(O)c(N=Nc2ccccn2)c2ccccc21`, the “activity change, negative = cytotoxicity” value is -4.62%. On the same count and under the same terms, the same measure for `O=C(/C=C/c1ccco1)Nc1cccnc1Cl`: -10.5%; for `N#Cc1c(-c2ccco2)cc(-c2ccc(F)cc2)nc1N`: 8.67%; for `COC(=O)C1=C(C)NC(=O)/C1=C\c1ccco1`: -7.1%. On the same count and under the same terms, the same measure for `Cc1cc(=O)n2nc(-c3ccccc3)sc2c1C#N`: 1.07%; for `CCNc1ccc(-c2nc(-c3ccco3)no2)cc1[N+](=O)[O-]`: 4.03%; for `Cc1ccc(-c2nc3cccnc3s2)cc1NC(=O)c1ccco1`: -5.81%. Still for that read-out and setting: then `CN1c2ccsc2/C(=N/Nc2ccccc2)CS1(=O)=O`, with -1.51%. For `NC(=O)c1c(NC(=O)c2ccco2)sc2c1CCC2`, the “activity change, negative = cytotoxicity” value was 1.87%. Still for that read-out and setting: then `Cc1ccc(C)c(/C=N/Nc2ccccn2)c1`, with 9.8%; and `CC(=O)Nc1cc(-c2ccsc2)cn2c(-c3ccc(F)cc3)cnc12`, with -5.25%.

Consider `S=c1nc(-c2ccccc2)[nH]c2ccc(Br)cc12`, for which the “activity change, negative = cytotoxicity” value was 8.86%. Still for that read-out and setting: then `O=c1oc2ccc(Cl)cc2nc1/C=C(\O)c1cccs1`, with -4.12%; and `Nc1ccc2c(c1)Cc1c(F)cccc1-2`, with 6.2%. Regarding `Clc1cccc(Cc2c(-c3ccco3)nc3c4ccccc4ccn23)c1`, the “activity change, negative = cytotoxicity” value is -6.06%. Same read-out and setting: then `O=c1oc2ccccc2nc1/C=C(\O)c1ccc(Br)cc1`, with -1.91%; and `Cc1ccc2ccc(C3C(=O)c4ccccc4C3=O)nc2c1`, with 3.2%; and `CCN(C(=O)Cn1nnc2sc(-c3ccccc3)cc2c1=O)c1cccc(C)c1`, with -9.78%.

`NC(=O)c1oc2ccccc2c1NC(=O)c1ccco1`: the “activity change, negative = cytotoxicity” value was -0.897%.

On to `O=C(/C=C/Nc1ccc(F)c(Cl)c1)c1ccco1`, for which the “activity change, negative = cytotoxicity” value is -0.863%. `O=C(/C=C/c1ccco1)Nc1cccc(S(=O)(=O)N2CCOCC2)c1`: the “activity change, negative = cytotoxicity” value is 6.93%.

Take `Cc1cc(SCC(=O)c2cccs2)nc2ccccc12`: the “activity change, negative = cytotoxicity” value was -9.71%. The same measure, in the same setting: then `Clc1ccc(Br)cc1-c1nc(-c2ccncc2)no1`, with 2.28%. Still for that read-out and setting: then `O=C(NC(=S)Nc1cnc2ccccc2c1)c1ccccc1`, with -0.119%; and `CC(=O)c1ccccc1NC(=O)COC(=O)/C=C/c1ccc(C)o1`, with 11.2%; and `COC(=O)c1ccc2nc(-c3ccc(F)cc3)c(CC3CCCCC3)n2c1`, with -1.86%. On the same count and under the same terms, the same measure for `c1ccc(-c2cc3c(-n4cccc4)ncnc3o2)cc1`: 0.0297%. Regarding `O=C(Oc1cccc(-c2cnc3ccccc3n2)c1)c1ccco1`, the “activity change, negative = cytotoxicity” value is -1.91%. `Clc1ccccc1NN=Cc1ccccn1`: the “activity change, negative = cytotoxicity” value is 1.21%. In the case of `O=c1[nH]c(O)c(/C=C2\C=Nc3ccc(Br)cc32)[nH]1`, the “activity change, negative = cytotoxicity” value was 8.92%. Same read-out and setting: then `COc1ccc(O)c(-c2cc(-c3ccccc3Cl)[nH]n2)c1`, with -8.44%; and `COc1ccc(C(C#N)=C2C=CC(=NO)C=C2)cc1`, with -1.04%; and `CCOC(=O)COn1c(=O)c(-c2ccco2)[n+]([O-])c2ccccc21`, with 5.99%. On the same count and under the same terms, then `O=C(CSc1ccccn1)N/N=C/c1ccccc1[N+](=O)[O-]`, with 2.77%. `O=[N+]([O-])c1ccc(/C=[N+](\[O-])[C@@H]2CCCC[C@@H]2/[N+]([O-])=C/c2ccc([N+](=O)[O-])o2)o1`: the Potency was 18.4 µM (active). On to `O=C1C(Cl)=C(N2CCN(c3ccccc3[N+](=O)[O-])CC2)C(=O)c2ccccc21`, for which the Potency is 18.4 µM (active). Consider `O=C(/C=C/c1ccc2c(c1)OCO2)c1ccc(O)cc1O`, for which the “activity change, negative = cytotoxicity” value is -2.12%. The same measure, in the same setting: the same measure for `c1ccc(-c2nc3c4ccccc4ccn3c2Cc2ccsc2)cc1`: -15.8%; for `COc1ccccc1NC(=O)/C=C\c1ccco1`: 2.45%.

Consider `CC(=NNc1ccc2ccccc2n1)c1ccccc1O`, for which the “activity change, negative = cytotoxicity” value was -19.7%.

For `CC(/C=N/NC(=O)Cc1cccn1C)=C\c1ccco1`, the “activity change, negative = cytotoxicity” value was 7.92%. Still for that read-out and setting: the same measure for `O=C(/C(C=Nc1ccc(F)cc1)=C(/O)c1ccco1)C(F)(F)F`: 0.0691%; for `Cc1ccc([N+](=O)[O-])cc1NC(=O)c1ccc(C(C)(C)C)cc1`: -1.77%.
